# Measurements taken from ChEMBL document CHEMBL4513146, “CO-ADD screening of Karazin Kharkiv National University (Ukraine) compounds”.
# Measured potencies and affinities stand elsewhere.
# Columns and labels:
# Staphylococcus aureus = conditions: Concentration 32 ug.mL-1;; ASSAY_TEST Inhibition of Bacterial Growth; detection method Absorption (OD600); MEDIA CAMHB; plate type 384well; NBS; CORNING #3640; time 18 hr
# Escherichia coli = conditions: Concentration 32 ug.mL-1;; ASSAY_TEST Inhibition of Bacterial Growth; detection method Absorption (OD600); MEDIA CAMHB; plate type 384well; NBS; CORNING #3640; time 18 hr
Compound,Inhibition (Staphylococcus aureus) [%],Inhibition (Escherichia coli) [%]
Cc1cc2nn(CC(=O)N3CCCc4ccccc43)c(=O)n2c(Nc2ccc(F)cc2)n1,6.5,-0.15
CCc1ccccc1NC(=O)Cn1nc2cc(C)nc(Nc3ccc(F)cc3)n2c1=O,8.34,-2.85
O=C(Cn1nc2c3sccc3ncn2c1=O)Nc1ccc2c(c1)OCO2,-1.71,-14.29
CC(C)c1nnc2c(SCC(=O)Nc3cccc(Cl)c3)nc3ccccc3n12,8.54,0
Cn1c(=O)c2sccc2n2c(=O)n(Cc3ccc(Cl)cc3)nc12,3.13,-4.41
COc1ccc(-n2ccn3c(-c4cccc([N+](=O)[O-])c4)nnc3c2=O)cc1,3.65,-6.72
Cc1ccc(NC(=O)Cn2nc3ccc(SCc4ccc(Cl)cc4)nn3c2=O)cc1C,4.09,-6.92
COc1cccc(CN(c2ccc(C(C)C)cc2)S(=O)(=O)c2cccn3cnnc23)c1,7.94,-1.44
O=C(Cn1nc2c3cc(-c4ccc(F)cc4)nn3ccn2c1=O)NCc1ccccc1Cl,7.18,-0.1
Cc1cc2nn(CC(=O)Nc3ccc(F)c(F)c3)c(=O)n2c(Nc2ccc(C)c(F)c2)n1,7.73,-3.04
Cc1ccc(-c2ccc3nn(CC(=O)Nc4ccc(Br)cc4F)c(=O)n3n2)cc1,3.77,-3
CCOc1ccc(-n2ccn3c(SCC(=O)Nc4ccc(CC)cc4)nnc3c2=O)cc1,18.59,-0.7
CCCc1nnc2c(=O)n(CC(=O)Nc3ccc(C(C)=O)cc3)c3ccccc3n12,1.62,1.52
COc1ccc(NC(=O)CSc2nnc3c(=O)n(-c4ccccc4)ccn23)cc1,-4.77,-6.17
Cc1cc2nn(CC(=O)Nc3ccc(F)cc3)c(=O)n2c(Nc2ccccc2C)n1,11.27,1.51
COc1cccc(-n2ccn3c(SCC(=O)Nc4ccccc4F)nnc3c2=O)c1,8.86,-8.93
COc1cccc(-n2ccn3c(SCc4cccc(C(F)(F)F)c4)nnc3c2=O)c1,7.34,-9.08
CCCn1c(=O)c2sccc2n2c(=O)n(Cc3ccc(Cl)cc3)nc12,1.51,-6.17
Cn1c(=O)c2sccc2n2c(=O)n(Cc3cccc(Br)c3)nc12,14.17,0.53

Compound,Inhibition (Staphylococcus aureus) [%],Inhibition (Escherichia coli) [%]
O=C(Cn1nc2nc(Nc3ccc(F)cc3)ccn2c1=O)NCc1ccc(F)cc1Cl,7.6,-1.86
CCc1ccc(N(Cc2ccc(F)cc2)S(=O)(=O)c2cccn3c(CC)nnc23)cc1,19.9,-4.69
CCc1nnc2c(SCC(=O)Nc3ccc(Br)cc3)nc3ccccc3n12,-16.96,0.98
CCCn1c(=O)c2sccc2n2c(=O)n(CC(=O)c3ccccc3)nc12,3.8,2.71
COC(=O)c1ccccc1NC(=O)Cn1nc2c(Oc3cccc(OC)c3)nccn2c1=O,-4.11,-21.29
O=c1n(Cc2cccc(C(F)(F)F)c2)nc2ccc(S(=O)(=O)N3CCCC3)cn12,14.07,-1.1
CC(C)Cn1c(=O)c2sccc2n2c(=O)n(CC(=O)NC(C)(C)C)nc12,-11.52,-13.32
Cc1cc2nn(CC(=O)Nc3cc(F)ccc3C)c(=O)n2c(Nc2ccc(C)c(F)c2)n1,2.63,-8.01
Cc1nnc2ccc(S(=O)(=O)N(Cc3ccccc3Cl)c3ccc(F)cc3)cn12,-4.74,-4.95
Cc1cccc(CSc2nnc3c(=O)n(-c4ccc(Br)cc4)ccn23)c1,20.89,1.19
O=C(CSc1nnc2c3cc(-c4ccc(F)cc4)nn3ccn12)NCc1ccccc1,-2.17,-6.24
O=C(CSc1nnc2c(=O)n(-c3ccccc3)ccn12)c1c[nH]c2ccccc12,16.15,-0.51
Cc1ccc(Oc2nccn3c(=O)n(CC(=O)Nc4ccc(Br)cc4)nc23)cc1,6.95,-5.29
Cc1ccc(Sc2nccn3c(=O)n(CC(=O)N4CCN(c5ccccc5F)CC4)nc23)c(C)c1,2.97,-4.29
COc1ccc(-c2cc3c4nnc(SCC(=O)Nc5ccccc5F)n4ccn3n2)cc1,-1.6,-2.74
COc1cccc(-n2ccn3c(SCC(=O)Nc4ccc(Cl)cc4)nnc3c2=O)c1,16.43,-13.45
Cc1nnc2c(SCC(=O)Nc3cccc(Br)c3)nc3ccccc3n12,-13.66,-1.77
COc1ccc(-c2noc(Cn3nc4ccc(-c5ccccc5)nn4c3=O)n2)cc1OC,7.44,-3.1
